This is part of a sample that, as a whole, favours compounds with a hit. Of some 83,000 tested, about 20% had one in any assay.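 Note: values are percent growth. 100 is the growth of untreated cells, values between 100 and 0 indicate rising inhibition; between -100 and 0 indicates cell death.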 Values without a mark were called inactive. Calls of active or inactive are those of the source. The calls were made as follows: active = growth percent below 10; inactive = the rest.
What was measured:
Assay in all cases: NCI-60 one-dose screen, 48 h (100 = growth as untreated, 0 = no growth, -100 = all killed)
Conditions in all cases: 10 µM unless noted
T-47D breast = system: T-47D breast
MDA-MB-435 melanoma = system: MDA-MB-435 melanoma
SW-620 colon = system: SW-620 colon
MCF7 breast = system: MCF7 breast
HCT-116 colon = system: HCT-116 colon
HCC-2998 colon = system: HCC-2998 colon
KM12 colon = system: KM12 colon
MDA-MB-468 breast = system: MDA-MB-468 breast
BT-549 breast = system: BT-549 breast

Compound: O=C1N/C(=N\c2nccs2)S/C1=C\C=C/c1ccccc1
- growth (T-47D breast): 32.7%
- growth (MDA-MB-435 melanoma): 44.5%
- growth (SW-620 colon): 41%
- growth (MCF7 breast): 16.1%
- growth (HCT-116 colon): 12.1%
- growth (HCC-2998 colon): 75.7%
- growth (KM12 colon): 38%
- growth (MDA-MB-468 breast): 44.2%

Compound: CN1CCN(c2ccc(C(=O)/C=C/c3cc(C(F)(F)F)cc(C(F)(F)F)c3)cc2)CC1
- growth (T-47D breast): -68.7% (active)
- growth (MDA-MB-435 melanoma): -60.8% (active)
- growth (SW-620 colon): -44.8% (active)
- growth (MCF7 breast): -82.3% (active)
- growth (HCT-116 colon): -87.4% (active)
- growth (HCC-2998 colon): -91% (active)
- growth (KM12 colon): -56.8% (active)
- growth (MDA-MB-468 breast): -69.3% (active)

Compound: N#Cc1c(-c2cccnc2)cc(-c2ccc3ccccc3c2)[nH]c1=O
- growth (T-47D breast): 93%
- growth (MDA-MB-435 melanoma): 99.4%
- growth (MCF7 breast): 60.5%
- growth (HCT-116 colon): 80%
- growth (HCC-2998 colon): 96.4%
- growth (KM12 colon): 92.9%
- growth (MDA-MB-468 breast): 94.1%

Compound: N/C(=N\c1nc2ccccc2s1)NC(=O)Nc1c(Cl)cccc1Cl
- growth (T-47D breast): 18%
- growth (MDA-MB-435 melanoma): -17.9% (active)
- growth (SW-620 colon): 25.6%
- growth (MCF7 breast): 15.6%
- growth (HCT-116 colon): 22.7%
- growth (HCC-2998 colon): 68.6%
- growth (KM12 colon): 21.4%
- growth (MDA-MB-468 breast): -4.05% (active)

Compound: O=c1[nH]c2ccc(Cl)cc2cc1CSc1nccc(-c2ccc(Cl)cc2)n1
- growth (T-47D breast): 41.6%
- growth (MDA-MB-435 melanoma): 76.5%
- growth (SW-620 colon): 73.4%
- growth (HCT-116 colon): 30.3%
- growth (HCC-2998 colon): 61.7%
- growth (KM12 colon): 69.7%
- growth (MDA-MB-468 breast): 29.7%

Compound: CC(C)CCNC(=O)N/C(N)=N/c1nc2ccccc2s1
- growth (T-47D breast): 46.6%
- growth (MDA-MB-435 melanoma): 44.2%
- growth (MCF7 breast): 28.5%
- growth (HCT-116 colon): 54.7%
- growth (HCC-2998 colon): 97.6%
- growth (KM12 colon): 62.7%
- growth (MDA-MB-468 breast): 5.8% (active)

Compound: C/C(=N\Nc1ccc(S(N)(=O)=O)cc1)c1ccc(N=Nc2c(Nc3ccccc3)[nH][nH]c2=O)cc1
- growth (T-47D breast): -30.8% (active)
- growth (MDA-MB-435 melanoma): -13.6% (active)
- growth (MCF7 breast): -31.2% (active)
- growth (HCT-116 colon): 0.299% (active)
- growth (HCC-2998 colon): -24.6% (active)
- growth (KM12 colon): 3.69% (active)
- growth (MDA-MB-468 breast): -35.6% (active)

Compound: COc1cc(CNC(=O)/C=C/c2ccc3c(c2)OCO3)ccc1OCc1cn(-c2ccc([N+](=O)[O-])cc2)nn1
- growth (T-47D breast): 65.5%
- growth (MDA-MB-435 melanoma): 101%
- growth (MCF7 breast): 81.8%
- growth (HCT-116 colon): 85.3%
- growth (HCC-2998 colon): 104%
- growth (KM12 colon): 100%
- growth (MDA-MB-468 breast): 72.4%

Compound: CCOC(=O)C1=C(N)N(c2ccccc2)C2=C(C(=O)CC(C)(C)C2)C1c1ccc(Cl)cc1Cl (centres undefined)
- growth (T-47D breast): 20.9%
- growth (MDA-MB-435 melanoma): 29.5%
- growth (MCF7 breast): 9.22% (active)
- growth (HCT-116 colon): 13.6%
- growth (HCC-2998 colon): 37.5%
- growth (KM12 colon): 18.7%
- growth (MDA-MB-468 breast): 3.8% (active)

Compound: COc1ccc(NC(=O)c2sc3nc(C(C)C)ccc3c2N)cc1
- growth (T-47D breast): 42%
- growth (MDA-MB-435 melanoma): 87.5%
- growth (MCF7 breast): 79.5%
- growth (HCT-116 colon): 94.7%
- growth (HCC-2998 colon): 100%
- growth (KM12 colon): 78.2%
- growth (MDA-MB-468 breast): 55.8%

Compound: CC(=O)Oc1ccccc1C(=O)[Se]CC(=O)Nc1cccc(C(F)(F)F)c1
- growth (T-47D breast): 56.5%
- growth (MDA-MB-435 melanoma): -29.7% (active)
- growth (MCF7 breast): 3.36% (active)
- growth (HCT-116 colon): -47.7% (active)
- growth (HCC-2998 colon): 60%
- growth (KM12 colon): 25.3%
- growth (MDA-MB-468 breast): -88.8% (active)

Compound: COc1ccc(C(=O)/C=C/c2cccnc2)cc1S(N)(=O)=O
- growth (T-47D breast): 16.9%
- growth (MDA-MB-435 melanoma): 73.5%
- growth (MCF7 breast): 7.45% (active)
- growth (HCT-116 colon): -18.1% (active)
- growth (HCC-2998 colon): 77.3%
- growth (KM12 colon): 1.84% (active)
- growth (MDA-MB-468 breast): 20.5%

Compound: N#Cc1c(NCc2ccccc2)n[nH]c1Nc1ccccc1
- growth (T-47D breast): 17.2%
- growth (MDA-MB-435 melanoma): 56.6%
- growth (SW-620 colon): 62.7%
- growth (MCF7 breast): 41.6%
- growth (HCT-116 colon): 33.1%
- growth (HCC-2998 colon): 99.7%
- growth (KM12 colon): 55.7%
- growth (MDA-MB-468 breast): 59.8%

Compound: O=C(/C=C/c1ccc(-c2ccccc2)cc1)c1nc2ccccc2n1Cc1ccc(Br)cc1
- growth (T-47D breast): 7.98% (active)
- growth (MDA-MB-435 melanoma): 61.9%
- growth (MCF7 breast): 21.3%
- growth (HCT-116 colon): 24%
- growth (HCC-2998 colon): 62.6%
- growth (KM12 colon): 74.3%
- growth (MDA-MB-468 breast): 49.6%

Compound: Cc1ccc(C(=O)CSc2nc3ccc(C)cc3c(=O)n2-c2ccc(F)cc2)cc1
- growth (T-47D breast): 52.5%
- growth (MDA-MB-435 melanoma): 89.6%
- growth (MCF7 breast): 78.1%
- growth (HCT-116 colon): 18.8%
- growth (HCC-2998 colon): 83.5%
- growth (KM12 colon): 93.7%
- growth (MDA-MB-468 breast): 67.2%

Compound: Cn1cc(-c2cc3nc(-c4cn(C)c5ncc(Br)cc45)cc(N)n3n2)c2ccccc21
- growth (T-47D breast): -40.9% (active)
- growth (MDA-MB-435 melanoma): -70.8% (active)
- growth (SW-620 colon): -48% (active)
- growth (HCT-116 colon): -100% (active)
- growth (HCC-2998 colon): -89% (active)
- growth (KM12 colon): -55.5% (active)
- growth (MDA-MB-468 breast): -78.9% (active)

Compound: CCOC(=O)/C=C/c1cccc2c1C(=O)NC(C)(c1cc3cc(Br)ccc3oc1=O)N2 (centres undefined)
- growth (T-47D breast): 18.2%
- growth (MDA-MB-435 melanoma): 54.7%
- growth (SW-620 colon): 61.2%
- growth (MCF7 breast): 35.3%
- growth (HCT-116 colon): 32.2%
- growth (HCC-2998 colon): 68.8%
- growth (KM12 colon): 41.1%
- growth (MDA-MB-468 breast): 32.3%

Compound: COc1ccc(C2=NN(c3ccccc3)C(c3ccc(OCc4ccccc4)c(OC)c3)C2)cc1OC (centres undefined)
- growth (T-47D breast): 89.4%
- growth (MDA-MB-435 melanoma): 105%
- growth (SW-620 colon): 101%
- growth (MCF7 breast): 84.8%
- growth (HCT-116 colon): 85.9%
- growth (HCC-2998 colon): 117%
- growth (KM12 colon): 91.8%
- growth (MDA-MB-468 breast): 105%

Compound: O=C(C1=CNC(=S)NC1c1ccc(O)cc1)c1cc2ccccc2oc1=O (centres undefined)
- growth (T-47D breast): 112%
- growth (MDA-MB-435 melanoma): 105%
- growth (SW-620 colon): 104%
- growth (HCT-116 colon): 101%
- growth (HCC-2998 colon): 102%
- growth (KM12 colon): 95.8%
- growth (MDA-MB-468 breast): 99.5%

Compound: CCN(CC)C(=O)N/C(N)=N/c1nc2ccccc2s1
- growth (T-47D breast): 12.6%
- growth (MDA-MB-435 melanoma): 37.5%
- growth (MCF7 breast): 37.6%
- growth (HCT-116 colon): 43.4%
- growth (HCC-2998 colon): 88.2%
- growth (KM12 colon): 73.9%
- growth (MDA-MB-468 breast): 5.79% (active)

Compound: O=C(COc1ccc(NC(=O)Nc2ccc(Cl)cc2)cc1)N/N=C/c1ccccc1
- growth (T-47D breast): -81.6% (active)
- growth (MDA-MB-435 melanoma): -88.5% (active)
- growth (MCF7 breast): -78.6% (active)
- growth (HCT-116 colon): -40% (active)
- growth (HCC-2998 colon): -77.4% (active)
- growth (KM12 colon): -70.3% (active)
- growth (MDA-MB-468 breast): -94.4% (active)

Compound: Cc1cc(N=C2NC(=O)CS2)n[nH]1
- growth (T-47D breast): 101%
- growth (MDA-MB-435 melanoma): 113%
- growth (SW-620 colon): 103%
- growth (MCF7 breast): -92.2% (active)
- growth (HCT-116 colon): 103%
- growth (HCC-2998 colon): 112%
- growth (KM12 colon): 101%
- growth (MDA-MB-468 breast): 114%

Compound: COc1ccc(C(=O)/C=C/c2ccc(Cl)c(Cl)c2)cc1S(N)(=O)=O
- growth (T-47D breast): -54.7% (active)
- growth (MDA-MB-435 melanoma): 2.27% (active)
- growth (SW-620 colon): -48.8% (active)
- growth (MCF7 breast): -48.7% (active)
- growth (HCT-116 colon): -96.2% (active)
- growth (HCC-2998 colon): -74.1% (active)
- growth (KM12 colon): -46.7% (active)
- growth (MDA-MB-468 breast): -19.4% (active)

Compound: C[C@H](Nc1nc(NCCc2ccccc2)nc2ccccc12)c1ccccc1
- growth (T-47D breast): -55.1% (active)
- growth (MDA-MB-435 melanoma): -88.5% (active)
- growth (MCF7 breast): -87.4% (active)
- growth (HCT-116 colon): -83.7% (active)
- growth (HCC-2998 colon): -98.7% (active)
- growth (KM12 colon): -77.2% (active)
- growth (MDA-MB-468 breast): -96.3% (active)

Compound: Cc1cc2nc3c4ccccc4n(CC4=NCCN4)c3nc2cc1C
- growth (T-47D breast): 15.4%
- growth (MDA-MB-435 melanoma): -86.6% (active)
- growth (SW-620 colon): -40.2% (active)
- growth (MCF7 breast): -90.5% (active)
- growth (HCT-116 colon): -92.8% (active)
- growth (HCC-2998 colon): -46.6% (active)
- growth (KM12 colon): 43%
- growth (MDA-MB-468 breast): -57.3% (active)

Compound: CN1CCN(c2ccc(C(=O)/C=C/c3ccc(Br)cc3)cc2)CC1
- growth (T-47D breast): 15.2%
- growth (MDA-MB-435 melanoma): 22.5%
- growth (SW-620 colon): 19.4%
- growth (MCF7 breast): 6.72% (active)
- growth (HCT-116 colon): 7.41% (active)
- growth (HCC-2998 colon): 14.7%
- growth (KM12 colon): 10.6%
- growth (MDA-MB-468 breast): -1.53% (active)

Compound: COc1cc2oc(-c3cccc(C(=O)Nc4cccc([N+](=O)[O-])c4)c3)cc(=O)c2c(OC)c1OC
- growth (BT-549 breast): -15.9% (active)
- growth (MDA-MB-435 melanoma): 39.4%
- growth (SW-620 colon): 83.1%
- growth (MCF7 breast): 25.1%
- growth (HCT-116 colon): 25.2%
- growth (HCC-2998 colon): 32.6%
- growth (KM12 colon): 47.9%

Compound: COc1ccc(-c2nc3cc(C)ccc3n2CC(=O)N=Nc2c(O)[nH]c3ccc(Br)cc23)cc1
- growth (T-47D breast): -2.62% (active)
- growth (MDA-MB-435 melanoma): 2.16% (active)
- growth (SW-620 colon): 9.98% (active)
- growth (HCT-116 colon): -69.6% (active)
- growth (HCC-2998 colon): 22.7%
- growth (KM12 colon): 11.5%
- growth (MDA-MB-468 breast): -46.6% (active)

Compound: Cn1cc(-c2nc(N)nnc2-c2c[nH]c3ccc(Br)cc23)c2cc(Br)cnc21
- growth (T-47D breast): 34.6%
- growth (MDA-MB-435 melanoma): -20.8% (active)
- growth (SW-620 colon): 20.8%
- growth (MCF7 breast): 3.81% (active)
- growth (HCT-116 colon): -37.1% (active)
- growth (HCC-2998 colon): 1.16% (active)
- growth (KM12 colon): 5.44% (active)
- growth (MDA-MB-468 breast): 1.62% (active)

Source: PubChem BioAssay (NCI)
